The list is not random: actives were taken first. Their share in the collection is about 21%.
Giardia FBPA inh-1: blocks Giardia fructose-bisphosphate aldolase activity. purified Giardia FBPA. A8B2U2. Potency, µM (top dose mostly 59.6 µM), actives largely listed as inhibitors. 0.71% of 290,000 active; note: nearly all actives have a fitted effect of over 55% in size
Target sequence (A8B2U2 whole entry, looked up): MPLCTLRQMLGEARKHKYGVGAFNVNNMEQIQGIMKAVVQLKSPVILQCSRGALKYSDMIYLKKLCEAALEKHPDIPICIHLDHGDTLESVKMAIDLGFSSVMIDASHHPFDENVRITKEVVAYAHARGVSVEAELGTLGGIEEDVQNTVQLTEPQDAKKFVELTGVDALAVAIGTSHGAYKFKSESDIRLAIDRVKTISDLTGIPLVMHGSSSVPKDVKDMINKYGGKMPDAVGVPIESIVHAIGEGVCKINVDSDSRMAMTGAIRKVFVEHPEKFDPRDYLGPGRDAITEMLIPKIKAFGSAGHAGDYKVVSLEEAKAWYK
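40 nM FBPA preincubated 10 min at RT with compound (up to 57.5 uM final), then substrate plus GAPDH/TPI/NAD/arsenate coupling and diaphorase/resazurin added. Fluorescence read after 20 min at RT, 525/598 nm.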
NS1 inh: inhibitors of influenza NS1 protein function. Potency, µM (series often up to 46.1 µM). 0.4% of 270,000 active; calls by dose curve; note: actives are rising curves; nearly all actives have a fitted effect of over 50% in size
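OD600 was taken as the measure of yeast growth restored by compound in an NS1-expressing S. cerevisiae strain. Cells had been washed out of glucose medium and diluted 1:100 into galactose -URA medium, pH 6.0.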
Pf growth 96h: inhibits malaria parasite growth, 96 h; P. falciparum luciferase reporter growth, 96 h; Potency, µM (series often up to 28.7 µM), actives largely listed as inhibitors; 6.9% of 320,000 active; AID 504834
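P. falciparum expressing integrated firefly luciferase, in erythrocytes at 2% hematocrit, 0.05% parasitemia, incubated with compounds 96 h at 37 C, 5% CO2. Growth inhibition read as loss of luminescence; two-generation exposure targets delayed-death apicoplast inhibitors.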
Pf growth 48h: P. falciparum growth inhibition at 48 hours (one generation); P. falciparum luciferase growth in erythrocytes, 48 h; Potency, µM (top dose mostly 28.7 µM), hits mostly inhibitors; 5.9% of 310,000 active; AID 504832
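Here the parasites carry a stable luciferase gene and grow inside erythrocytes in Albumax-based RPMI medium with compound for one erythrocytic cycle. Activity is scored as loss of luminescent signal.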
CHX counter: counter-screen hit for Shiga toxin inhibitors, cycloheximide; max response, %; 12% of 300,000 active; cell reporter, cycloheximide protein synthesis inhibition counterscreen; AID 2314; in the data active = max response mostly above about 13%, no sharp cut-off; inactive = mostly below about 14%; note: read at 38.3 µM for the half of the compounds with a filed dose
Shiga inhibitor: blocks Shiga toxin action in Vero cells; 9.2% of 290,000 active; Vero cells, Shiga toxin protein synthesis inhibition reporter; inhibition, % at 38.7 µM; AID 2315; in the data active = inhibition mostly above about 28%, no sharp cut-off; inactive = mostly below about 43%
Giardia growth: blocks growth of Giardia lamblia trophozoites; shares compounds with Giardia FBPA inh-1; Giardia lamblia trophozoite growth inhibition; Potency, µM (doses to about 57.5 µM), actives largely listed as inhibitors; 5% of 1,500 active;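 note: trophozoites exposed to compound for 48 h at 37 °C; nearly all actives have a fitted effect of over 70% in size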
Mammalian tox: counter-screen for Giardia aldolase inhibitors: mammalian cell toxicity; shares compounds with Giardia FBPA inh-1; mammalian cell viability counter-screen, qHTS; Potency, µM (doses to about 57.5 µM), actives largely listed as inhibitors; 4% of 1,500 active; AID 2786;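 note: Chinese hamster ovary cells used as mammalian cytotoxicity surrogate; viability measured as cellular ATP by luminescence; compound exposure lasted 48 h before reading; nearly all actives have a fitted effect of over 60% in size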
Giardia FBPA inh-2: confirmation of Giardia fructose-bisphosphate aldolase inhibitors; shares compounds with Giardia FBPA inh-1; purified Giardia aldolase enzyme activity, qHTS; Potency, µM (highest dose often 57.5 µM), hits mostly inhibitors; 5% of 1,500 active; AID 2787; note: nearly all actives have a fitted effect of over 45% in size
Rabbit FBPA inh: selectivity test for Giardia aldolase inhibitors: rabbit aldolase | shares compounds with Giardia FBPA inh-1 | Rabbit muscle FBPA enzyme inhibition, selectivity counter-screen | Potency, µM (highest dose often 57.5 µM), actives largely listed as inhibitors | 4% of 1,500 active; note: nearly all actives have a fitted effect of over 60% in size
GAPDH counter: counter-screen for Giardia aldolase inhibitors: GAPDH coupling enzyme | Potency, µM (top dose mostly 57.5 µM), usual class: inhibitors | GAPDH coupling enzyme counterscreen, biochemical, qHTS | 6% of 1,500 active | shares compounds with Giardia FBPA inh-1; note: nearly all actives have a fitted effect of over 55% in size
Hits are given with their value; – = inactive; ? = inconclusive; · = no result given; [ ] = dose if it differs, or a comment. Unless noted, calls come from the whole dose curve; as a rule, active = well fitted curve in the direction sought with a large enough effect; inconclusive = small, poorly fitted or top-dose-only effect, or another doubt; inactive = no such curve, though single readings can be large; an effect the other way counts as inactive or inconclusive.

SMILES | Giardia FBPA inh-1 | NS1 inh | Pf growth 96h | Pf growth 48h | CHX counter | Shiga inhibitor | Giardia growth | Mammalian tox | Giardia FBPA inh-2 | Rabbit FBPA inh | GAPDH counter
CC(C)Sc1nnc(SCC(=O)NCCCN2CCCC2=O)s1 | · | · | ? | – | · | · | · | · | · | · | ·
CNCCC1Sc2ccccc2Oc2ccccc21 (stereo unspecified) | 18µM | · | ? | ? | – | – | – | – | – | – | –
COc1ccc(OC)c(NC(=O)C(CC(C)C)NC(=O)C2CCCCC2)c1 (stereo unspecified) | – | – | ? | ? | – | – | · | · | · | · | ·
Cn1nc(C(=O)OCC(=O)c2ccc(Br)cc2)c2ccccc2c1=O | · | · | – | – | · | · | · | · | · | · | ·
Cc1nnc(SCC(=O)Nc2ccc3c(c2)OCCO3)n1N | – | – | · | – | – | – | · | · | · | · | ·
Cc1ccc(C(=O)O/N=C2\CCSc3ccc(C)cc32)cc1 | – | – | – | – | – | – | · | · | · | · | ·
Cc1cc(SCNC(=O)c2ccccc2)ncn1 | 14.1µM | – | · | – | – | – | ? | – | – | – | –
O=C(CNC(=O)c1cccnc1)N=Nc1c(O)[nH]c2c(Br)cc(Br)cc12 | 28.2µM | – | – | – | – | – | –[10.4 µM] | – | – | – | –
CC(C)CC(=O)c1c[nH]c(C(=O)NCCCN2CCOCC2)c1 | – | – | – | – | – | – | · | · | · | · | ·
CN(CC(=O)Nc1ccccc1Br)Cc1nc2ccccc2c(=O)[nH]1 | 20µM | – | –[5.75 µM] | – | – | – | –[10.4 µM] | – | – | – | ?
Cc1ccsc1/C=N\NC(=O)Cn1nnc2ccccc21 | – | – | – | – | – | – | · | · | · | · | ·
CCNC(=S)NS(=O)(=O)c1ccc(F)cc1 | ? | – | – | – | – | – | – | – | – | – | –
Cn1c(=O)c2c(ncn2CC(=O)N2CCN(S(=O)(=O)c3ccccc3)CC2)n(C)c1=O | – | – | – | – | – | – | · | · | · | · | ·
CCOc1ccc2nc(SC3CC(=O)N(c4ccc(OC)cc4)C3=O)sc2c1 (stereo unspecified) | – | – | – | – | – | – | · | · | · | · | ·
O=C1CS/C(=N/N=C\c2ccn[nH]2)N1 | 18µM | – | 1.9µM | – | – | – | ? | – | – | – | –
O=C1NC[C@H](c2ccccc2)N(CCc2cccc3ccccc23)C1=O | – | – | – | – | – | – | · | · | · | · | ·
COc1cc(OC)cc(C(=O)NCC2CCCN(C(=O)c3csc(C)n3)C2)c1 (stereo unspecified) | – | – | ? | – | – | – | · | · | · | · | ·
COc1ccc(CNc2ncc(-c3ccccc3)n2C)cc1 | 17.8µM | – | ? | – | – | · | – | – | – | – | –
CCC(C)c1ccccc1NC(=O)C(C)N(C)Cc1cccc(OC)c1 (stereo unspecified) | 19.9µM | · | ? | ? | – | – | ? | – | – | – | –
Cc1ccc(S(=O)(=O)N2CCCCC2)cc1NC(=O)CNCc1ccco1 | 7.9µM | – | – | – | – | – | ? | – | – | – | –
COc1ccc(CCNC(=O)CNCC2CCCO2)cc1OC (stereo unspecified) | 15.8µM | – | · | – | – | – | – | – | – | – | –
COc1ccc(C(=O)NCc2ccc(N3CCN(C)CC3)cc2)cc1 | – | – | – | – | – | – | · | · | · | · | ·
Cc1snc2sc(C(=O)c3ccc(F)cc3)c(N)c12 | 6.3µM | – | – | – | 26 | 77 | – | – | 40µM | ? | ?
CN1CC[C@]2(C)c3cc(O)ccc3N(C)[C@@H]12 | 1µM | · | · | · | · | · | – | – | 2.24µM | 3.16µM | 3.16µM
CCOC(=O)c1csc(NC(=O)CN2CCN(C)CC2)n1 | ? | – | – | – | – | – | · | · | · | · | ·
COc1cccc(C(=O)N(C)C(C)c2nc3ccccc3s2)c1 (stereo unspecified) | – | – | – | – | – | – | · | · | · | · | ·
COc1cc(NC(=O)CN2C(=O)COc3ccc(S(=O)(=O)N4CCOCC4)cc32)cc(OC)c1 | – | – | – | – | – | – | · | · | · | · | ·
